In publication PMC5540273 (PLoS ONE, 2017):
Read-outs that look alike come from different tables or passages of the source.

Key:
Details in all cases: n = 1
NDR1 = system: T1, NDR1
T1 construct: gene STK38

NDR2 = system: NDR2
NEK10 = system: NEK10
NEK11 = system: NEK11
NEK1 = system: NEK1
NEK2 = system: NEK2
NEK3 = system: NEK3
NEK4 = system: NEK4
NEK5 = system: NEK5
NEK6 = system: NEK6
NEK7 = system: NEK7
NEK9 = system: NEK9
NIK = system: T2, NIK
T2 construct: gene MAP3K14

NIM1 = system: T3, NIM1
T3 construct: gene MGC42105

NLK = system: NLK
OSR1 = system: T4, OSR1
T4 construct: gene OXSR1

PAK1 = system: PAK1
PAK2 = system: PAK2
PAK3 = system: PAK3
PAK4 = system: PAK4
[1] = concentration: 1 μM, replicates: in singlicate
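Note: KINOMEscan kinase panel screen.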

## O=C(Nc1n[nH]c2cc(-c3cccc(F)c3F)ccc12)C1CC1 [SB-733894]
NDR1; [1]
  %Inh: 5%
NDR2; [1]
  %Inh: 0%
NEK10; [1]
  %Inh: 0%
NEK11; [1]
  %Inh: 0%
NEK1; [1]
  %Inh: 0%
NEK2; [1]
  %Inh: 5%
NEK3; [1]
  %Inh: 39%
NEK4; [1]
  %Inh: 3%
NEK5; [1]
  %Inh: 0%
NEK6; [1]
  %Inh: 0%
NEK7; [1]
  %Inh: 7%
NEK9; [1]
  %Inh: 0%
NIK; [1]
  %Inh: 0%
NIM1; [1]
  %Inh: 0%
NLK; [1]
  %Inh: 72%
OSR1; [1]
  %Inh: 0%
PAK1; [1]
  %Inh: 3%
PAK2; [1]
  %Inh: 41%
PAK3; [1]
  %Inh: 2%
PAK4; [1]
  %Inh: 12%

## CCn1c(-c2cccnc2O)nc2cnccc21 [SB-736715]
NDR1; [1]
  %Inh: 0%
NDR2; [1]
  %Inh: 0%
NEK10; [1]
  %Inh: 0%
NEK11; [1]
  %Inh: 0%
NEK1; [1]
  %Inh: 0%
NEK2; [1]
  %Inh: 0%
NEK3; [1]
  %Inh: 21%
NEK4; [1]
  %Inh: 0%
NEK5; [1]
  %Inh: 0%
NEK6; [1]
  %Inh: 0%
NEK7; [1]
  %Inh: 0%
NEK9; [1]
  %Inh: 0%
NIK; [1]
  %Inh: 27%
NIM1; [1]
  %Inh: 0%
NLK; [1]
  %Inh: 0%
OSR1; [1]
  %Inh: 0%
PAK1; [1]
  %Inh: 0%
PAK2; [1]
  %Inh: 0%
PAK3; [1]
  %Inh: 0%
PAK4; [1]
  %Inh: 32%

## Cn1cncc1-c1ccc2ncnc(Nc3ccc(OCc4ccccc4)cc3)c2c1 [GW320571]
NDR1; [1]
  %Inh: 0%
NDR2; [1]
  %Inh: 0%
NEK10; [1]
  %Inh: 3%
NEK11; [1]
  %Inh: 0%
NEK1; [1]
  %Inh: 0%
NEK2; [1]
  %Inh: 0%
NEK3; [1]
  %Inh: 0%
NEK4; [1]
  %Inh: 11%
NEK5; [1]
  %Inh: 0%
NEK6; [1]
  %Inh: 6%
NEK7; [1]
  %Inh: 0%
NEK9; [1]
  %Inh: 12%
NIK; [1]
  %Inh: 0%
NIM1; [1]
  %Inh: 19%
NLK; [1]
  %Inh: 11%
OSR1; [1]
  %Inh: 19%
PAK1; [1]
  %Inh: 0%
PAK2; [1]
  %Inh: 0%
PAK3; [1]
  %Inh: 2%
PAK4; [1]
  %Inh: 0%

## CCn1c(-c2ccccn2)nc2cnccc21 [SB-736398]
NDR1; [1]
  %Inh: 6%
NDR2; [1]
  %Inh: 0%
NEK10; [1]
  %Inh: 26%
NEK11; [1]
  %Inh: 39%
NEK1; [1]
  %Inh: 100%
NEK2; [1]
  %Inh: 0%
NEK3; [1]
  %Inh: 12%
NEK4; [1]
  %Inh: 10%
NEK5; [1]
  %Inh: 0%
NEK6; [1]
  %Inh: 0%
NEK7; [1]
  %Inh: 0%
NEK9; [1]
  %Inh: 0%
NIK; [1]
  %Inh: 24%
NIM1; [1]
  %Inh: 34%
NLK; [1]
  %Inh: 0%
OSR1; [1]
  %Inh: 0%
PAK1; [1]
  %Inh: 22%
PAK2; [1]
  %Inh: 24%
PAK3; [1]
  %Inh: 31%
PAK4; [1]
  %Inh: 0%

## Cc1ccc(NC(=O)Nc2cccc(Cl)c2)cc1-c1ccc(C(=O)Nc2ccncc2)cc1 [GSK1398468]
NDR1; [1]
  %Inh: 25%
NDR2; [1]
  %Inh: 0%
NEK10; [1]
  %Inh: 3%
NEK11; [1]
  %Inh: 0%
NEK1; [1]
  %Inh: 0%
NEK2; [1]
  %Inh: 2%
NEK3; [1]
  %Inh: 16%
NEK4; [1]
  %Inh: 0%
NEK5; [1]
  %Inh: 20%
NEK6; [1]
  %Inh: 0%
NEK7; [1]
  %Inh: 0%
NEK9; [1]
  %Inh: 0%
NIK; [1]
  %Inh: 2%
NIM1; [1]
  %Inh: 11%
NLK; [1]
  %Inh: 38%
OSR1; [1]
  %Inh: 12%
PAK1; [1]
  %Inh: 19%
PAK2; [1]
  %Inh: 0%
PAK3; [1]
  %Inh: 0%
PAK4; [1]
  %Inh: 0%

## Cc1ccc(NC(=O)Nc2cccc(C(F)(F)F)c2)cc1 [GSK955403]
NDR1; 1 µM
  %Inh: 15%
NDR2; 1 µM
  %Inh: 17%
NEK10; 1 µM
  %Inh: 24%
NEK11; 1 µM
  %Inh: 0%
NEK1; 1 µM
  %Inh: 7%
NEK2; 1 µM
  %Inh: 3%
NEK3; 1 µM
  %Inh: 5%
NEK4; 1 µM
  %Inh: 0%
NEK5; 1 µM
  %Inh: 0%
NEK6; 1 µM
  %Inh: 0%
NEK7; 1 µM
  %Inh: 0%
NEK9; 1 µM
  %Inh: 0%
NIK; 1 µM
  %Inh: 8%
NIM1; 1 µM
  %Inh: 0%
NLK; 1 µM
  %Inh: 15%
OSR1; 1 µM
  %Inh: 0%
PAK1; 1 µM
  %Inh: 24%
PAK2; 1 µM
  %Inh: 5%
PAK3; 1 µM
  %Inh: 0%
PAK4; 1 µM
  %Inh: 4%

## Cc1ccc(NC(=O)Nc2cc(C(C)(C)C)nn2-c2ccccc2)cc1 [GSK1014915]
NDR1; [1]
  %Inh: 0%
NDR2; [1]
  %Inh: 0%
NEK10; [1]
  %Inh: 19%
NEK11; [1]
  %Inh: 0%
NEK1; [1]
  %Inh: 0%
NEK2; [1]
  %Inh: 12%
NEK3; [1]
  %Inh: 8%
NEK4; [1]
  %Inh: 10%
NEK5; [1]
  %Inh: 0%
NEK6; [1]
  %Inh: 0%
NEK7; [1]
  %Inh: 6%
NEK9; [1]
  %Inh: 0%
NIK; [1]
  %Inh: 35%
NIM1; [1]
  %Inh: 3%
NLK; [1]
  %Inh: 14%
OSR1; [1]
  %Inh: 0%
PAK1; [1]
  %Inh: 0%
PAK2; [1]
  %Inh: 2%
PAK3; [1]
  %Inh: 76%
PAK4; [1]
  %Inh: 0%

## Cc1cc(NCC(c2ccccc2)c2ccccc2)nc(NCc2ccc(C(F)(F)F)cc2)n1 [GW497681]
NDR1; [1]
  %Inh: 10%
NDR2; [1]
  %Inh: 16%
NEK10; [1]
  %Inh: 0%
NEK11; [1]
  %Inh: 0%
NEK1; [1]
  %Inh: 0%
NEK2; [1]
  %Inh: 0%
NEK3; [1]
  %Inh: 0%
NEK4; [1]
  %Inh: 0%
NEK5; [1]
  %Inh: 0%
NEK6; [1]
  %Inh: 0%
NEK7; [1]
  %Inh: 0%
NEK9; [1]
  %Inh: 0%
NIK; [1]
  %Inh: 7%
NIM1; [1]
  %Inh: 22%
NLK; [1]
  %Inh: 0%
OSR1; [1]
  %Inh: 3%
PAK1; [1]
  %Inh: 0%
PAK2; [1]
  %Inh: 2%
PAK3; [1]
  %Inh: 0%
PAK4; [1]
  %Inh: 0%

## Cc1c(O)cccc1Nc1ccnc2ccc(C(F)(F)F)cc12.Cl [GW466413]
NDR1; [1]
  %Inh: 0%
NDR2; [1]
  %Inh: 0%
NEK10; [1]
  %Inh: 16%
NEK11; [1]
  %Inh: 0%
NEK1; [1]
  %Inh: 0%
NEK2; [1]
  %Inh: 0%
NEK3; [1]
  %Inh: 0%
NEK4; [1]
  %Inh: 0%
NEK5; [1]
  %Inh: 0%
NEK6; [1]
  %Inh: 0%
NEK7; [1]
  %Inh: 0%
NEK9; [1]
  %Inh: 0%
NIK; [1]
  %Inh: 22%
NIM1; [1]
  %Inh: 17%
NLK; [1]
  %Inh: 0%
OSR1; [1]
  %Inh: 0%
PAK1; [1]
  %Inh: 0%
PAK2; [1]
  %Inh: 0%
PAK3; [1]
  %Inh: 1%
PAK4; [1]
  %Inh: 0%

## Nc1ncnc2[nH]c(-c3ccccc3)nc12 [AH5015]
NDR1; [1]
  %Inh: 0%
NDR2; [1]
  %Inh: 0%
NEK10; [1]
  %Inh: 49%
NEK11; [1]
  %Inh: 71%
NEK1; [1]
  %Inh: 4%
NEK2; [1]
  %Inh: 18%
NEK3; [1]
  %Inh: 53%
NEK4; [1]
  %Inh: 26%
NEK5; [1]
  %Inh: 32%
NEK6; [1]
  %Inh: 0%
NEK7; [1]
  %Inh: 7%
NEK9; [1]
  %Inh: 1%
NIK; [1]
  %Inh: 50%
NIM1; [1]
  %Inh: 21%
NLK; [1]
  %Inh: 0%
OSR1; [1]
  %Inh: 17%
PAK1; [1]
  %Inh: 30%
PAK2; [1]
  %Inh: 48%
PAK3; [1]
  %Inh: 100%
PAK4; [1]
  %Inh: 0%
